According to PubChem BioAssay AID504894 (National Center for Advancing Translational Sciences (NCATS), 2011):
Fewer than 10 of roughly 330,000 compounds were called active. Calls come from the whole dose curve; as a rule, active = well fitted activation curve with a large enough effect; inconclusive = small, poorly fitted or top-dose-only effect, or another doubt; inactive = no such curve, though single readings can be large or run the other way. The list is a sample of the results. Square brackets hold non-standard residues; d marks the D form. Peptide text beside a SMILES is read from it. ξ: configuration not given here. Ac5c = NC1(C(=O)O)CCCC1; ξS = NC(CO)C(=O)O

Experiment: Activators of T cell receptors: qHTS campaign; note: % of control where 0% means no effect
Settings: primary human leukocytes, anti-CD3, IL-2 HTRF, 48 h; series mostly up to 9.22 µM; activation of IL-2 secretion: at the top concentration
From the text: Normally activation of naive T cells requires two signals. 1. A signal through the T cell receptor (TCR) which provides antigen specificity to the response. 2. Signals through co-stimulatory molecules, which are necessary for proliferation, survival and cytokine production. In the absence of co-stimulatory signals T cells are not effectively activated, and may even be rendered anergic or unresponsive to subsequent signaling. This lack of costimulation has been shown in multiple model systems to be a major factor in the limited strength and effectiveness of anti-tumor T cell responses. The goal of this project is to identify small molecule compounds that will stimulate T cell activation in the presence of TCR signaling but in the absence of co-stimulatory signals, thereby allowing activation of naive T cells in the absence of co-stimulation. Identification of such compounds would have clear experimental and clinical applications in instances where desirable antigen-specific immune responses are not generated due to a lack of co-stimulation, for example in the generation of anti-tumor responses. In collaboration between the National Cancer Institute and NIH Chemical Genomics Center, a high-throughput amenable screen was developed to discover small molecules that co-stimulate and activate human T cell receptors. The screen will be carried out using a novel homogeneous time resolved fluorescence energy transfer (HTRF) assay to measure production of the cytokine IL-2 by activated T cells and will be tested against the NIH Molecular Libraries Small Molecule Repository (MLSMR). NIH Chemical Genomics Center [NCGC] NIH Molecular Libraries Probe Centers Network [MLPCN] MLPCN Grant: MH090820-01 Assay Submitter (PI): Richard Hodes, National Cancer Institute, NIH
Primary human leukocytes are incubated with a-CD3 beads and compounds for 48 hr. The amount of secreted IL-2 is then assayed with a HTRF IL-2 kit. The presence of IL-2 cytokine captures the detection reagents and brings the a-IL-2-K and a-IL-2-d2 into close proximity. Upon excitation with 320nm light, the europium cryptate is capable of transferring energy to acceptor molecules within close proximity, resulting in acceptor molecule emission at 665nm.

Activation of IL-2 secretion, inactive:
COc1ccc(S(=O)(=O)N2C[C@H]3CON(C)[C@H]3C[C@H]2c2cccc(Br)c2)cc1 0.192%, CC(C)c1cc(N=O)cc(C(C)C)c1O 0.896%, COC(=O)CC(CC(=O)OC)n1cccc1 5.57%, CCOc1ccc(/C=C(/C#N)c2nnc(N3CCOCC3)n2-c2ccccc2)cc1OC 14.1%, O=C(Cc1ccc(NC(=O)C2CCCN(C(=O)C3CCCCC3)C2)cc1)Nc1cccc(C(=O)N2CCCCC2)c1 (stereo not drawn) -6.51%, Cc1[nH]c(N)nc(=S)c1CCCNc1ccccc1 -4.36%, CC(=NNC(=O)c1ccncc1)c1ccc(Cl)c(Cl)c1 0.449%, O=C(CCCCCCCC(=O)N1CCCCC1)N1CCCCC1 1.97%, NC(=O)C1(N2CCCC2)CCN(Cc2ccccc2)CC1 -0.103%, CCOc1cc(C(=O)N(Cc2ccccc2)c2ccc(C)cc2)ccc1OCC(=O)N1CCOCC1 -0.923%, CN(C(=O)c1ccc(NC(=O)Cc2cccc(NC(=O)C3CCN(C(=O)c4ccccc4)CC3)c2)cc1)C1CC1 0.0664%, COCC(=O)N(C)[C@H]1C[C@H]2c3cc(Oc4ccccc4C)ccc3CCN2C(=O)[C@H]1[C@H](C)O 8.09%, CCN(CC)S(=O)(=O)c1cccc(NC(=O)c2ccc(S(=O)(=O)N3CCCC3)cc2)c1 -28.5%, CCOC(=O)CCC(NC(=O)c1ccc(CNc2nc3cc(C(F)(F)F)ccc3nc2C(=O)OCC)cc1)C(=O)OCC (stereo not drawn) -0.383%, N#CC1(Nc2ccc(-c3ccc(Cl)cc3)cc2)CCCC1 -4.8%, O=C(O)C(c1cccs1)C1(O)CCCCC1 (stereo not drawn) 3.18%, COc1ccccc1NC(=O)N(O)C1(C#N)CCCCC1 -5.54%, CC(C)Cc1nnc(N)s1 -2.99%, Cn1c(N)cc(=O)n(C)c1=S 1.37%, CN1C(c2ccc(F)cc2)=CS/C1=C(/C#N)c1nnc2n1-c1ccccc1SC2 4.24%, COc1ccc2c(c1)c(=Cc1ccc(N(C)C)cc1)c1cc(-c3ccccc3)[n+](C)n12 -1.83%, O=C(Nc1cccc(Br)c1)C1CC(=O)N(C2CCCC2)C1 (stereo not drawn) 7.06%, Cc1cc(OCCCC(=O)Nc2cc(S(=O)(=O)N3CCOCC3)ccc2N2CCOCC2)ccc1Cl -1.39%, Cc1cc(NC(=O)C(C)SCC(=O)Nc2cccc(S(=O)(=O)N3CCCCCC3)c2)no1 (stereo not drawn) 0.672%, Oc1ccc(-c2nc3ccccc3nc2-c2ccc(O)cc2O)c(O)c1 -0.514%, CSCCC(NS(=O)(=O)c1ccc(C)cc1)C(=O)N(C)CC(=O)Nc1ccccc1Br (stereo not drawn) -0.958%, CCCCN1CC(COc2ccccc2)Oc2cccc(F)c2S1(=O)=O (stereo not drawn) 4.26%, CC(C)=CCc1ccc(O)c(=O)cc1C(C)C 12.1%, CC1(C)C(=O)CCC2(C)C1=CCC1C2C(=O)CC2(C)C1CCC2(O)C(=O)CO (stereo not drawn) 0.234%, COC1=CC(=O)OC(C)(c2ccccc2)C1 (stereo not drawn) -3.37%, O=C(NCC1CCCCC1)NCC1CCCCC1 -9.34%, Cc1ccc(NC(=O)C(C)OC(=O)C2CC3CCCC(C2)C3=O)cc1S(=O)(=O)N1CCOCC1 (stereo not drawn) 6.86%, COc1ccc(CNC(=O)COC(=O)C2=Cc3ccccc3OC2)cc1 0.823%, COC1C(CO)OC(n2cnc3c(=S)nc(N)[nH]c32)C1O (stereo not drawn) -2.7%, O=C(c1cccc(S(=O)(=O)N2CCCCCC2)c1)N1CCN(Cc2ccccc2)CC1 4.29%, O=C1NC(c2ccccc2)Cc2ccncc21 (stereo not drawn) 1.23%, CN1CCOC1c1ccc(C2OCCN2C)cc1 (stereo not drawn) 4%, CC1CCCN(C(=O)Cn2c(=O)oc3cc(S(=O)(=O)N4CCCCC4C)ccc32)C1 (stereo not drawn) 1.25%, O=C(Cc1ccc(NC(=O)C2CCCN(C(=O)CCc3ccccc3)C2)cc1)Nc1ccc(C(=O)N2CCOCC2)cc1 (stereo not drawn) 6.18%, CCOc1ccc(S(=O)(=O)N2CCN(C(=O)c3oc4ccccc4c3C)CC2)cc1 -1.99%, CN(C(=O)c1cccc(NC(=O)Cc2ccc(NC(=O)C3CCN(C(=O)C4CCCCC4)CC3)cc2)c1)C1CCC1 -2.83%, COc1cc2c(cc1OC)C1C(=O)c3cc(OS(C)(=O)=O)c(OC)cc3C1N(C)C2=O (stereo not drawn) 18%, Nc1cc(=O)n(Cc2ccccc2)c(=O)n1Cc1ccccc1 1.08%, c1ccc(CNc2ncnc3[nH]ncc23)cc1 -0.266%, C[n+]1cccc(C(=O)O)c1 -1.15%, O=S(=O)(Cc1ccc(Cl)cc1Cl)c1ccc(Cl)cc1 -0.548%, CCOC(=O)[C@H]1[C@H]2COc3ccc(Br)cc3[C@@H]2N2C(=O)CN(C)C(=O)[C@@]12C -0.578%, O=[N+]([O-])c1cccc(C=NN=Cc2ccccc2O)c1 3.44%, O=C(Nc1ccc2ccccc2c1[N+](=O)[O-])c1ccccc1 2.49%, COc1ccc(NS(=O)(=O)c2ccc(N3CCOCC3)c(NC(=O)/C=C/C(=O)O)c2)cc1 -0.522%, Cc1nc2ccc(N)nc2nc1C 1.17%, CCOC(=O)C(CO)NC(=O)C1(NC(C)=O)CCCC1 (stereo not drawn) (Ac-[Ac5c]-[ξS]-OEt) -9.89%, COc1ccc(N=C2C=CC(=O)O2)cc1 2.72%, C/C(=N\Nc1ccc(Cl)nn1)c1ccccc1O -4.92%, O=C(NNC(=O)c1ccc2ccccc2c1)c1ccc(Cl)cc1 3.64%, COC(=O)Cc1nc2c(N)nc(N)nc2[nH]c1=O 2.41%, CC(C)OC(=O)c1ccc(NCc2cc(O)ccc2O)cc1Cl -2.79%, Cc1cc([N+](=O)[O-])c(=O)[nH]c1C -6.49%, O=C(O)c1ccc(NN=CC2=C(N3CCOCC3)/C(=C/c3ccccc3)CC2)cc1 -1.53%, CCN1C[C@@H]2[C@@H]3C(=O)N(C)C(=O)[C@@H]3[C@](C)(C1=O)N2C(=O)c1ccccc1 1.71%, COc1ccc(Br)cc1/C=N/Nc1ccc(S(=O)(=O)Nc2ccccc2C(=O)O)cc1[N+](=O)[O-] -1.12%, O=C(Nc1c[nH]c(=O)[nH]c1=O)OCc1ccccc1 -1.09%, O=C(Nc1ccn(CCCNCc2ccc3[nH]ccc3c2)c(=O)n1)OCc1ccccc1 3.57%, CCCCNCCS(=O)(=O)NCc1ccccc1 -4.58%, COc1ccc2nc(N3C(=O)C(O)=C(C(=O)c4ccco4)C3c3ccco3)sc2c1 (stereo not drawn) 1.73%, COc1ccc(C(CNC(=O)c2cccc(S(=O)(=O)Nc3ccc(Br)cc3)c2)N(C)C)cc1 (stereo not drawn) -9.63%, CCCCC(=O)NC(c1ccc(OC)c(OC)c1)c1ccc2cccnc2c1O (stereo not drawn) 3.02%, O=c1[nH]c(=S)[nH]c(O)c1/C=C1\C=Nc2ccccc21 -2.5%
